From PubChem BioAssay
Lassa entry inh – inhibitors of Lassa virus binding or cell entry | Lassa virus pseudotype entry inhibition, cell reporter | 300,000 compounds, 1.2% hits | Potency, µM (highest dose often 37.9 µM), for inactives: at the top dose activity change, negative = inhibition, most hits filed as inhibitors; calls by dose curve; tested in HEK293 cells; also: potency is read from the fitted curve at half-maximal effect; nearly all actives have a fitted effect of over 50% in size
Marburg entry inh – inhibitors of Marburg virus binding or cell entry; Marburg virus pseudotyped entry inhibition, cell reporter; AID 540276; Potency, µM (doses to about 37.8 µM), for the others: at the highest dose activity change, negative = inhibition, hits mostly inhibitors; 300,000 compounds, 1.8% hits; calls by dose curve; tested in HEK293 cells; also: potency is read from the fitted curve at half-maximal effect
HCV inh – HCV inhibition; Huh7.5.1 HCVcc-Cre infection, luciferase reporter, 44 h; Potency, µM (series often up to 41.8 µM), without a hit: at the highest dose activity change, negative = inhibition, most hits filed as inhibitors; 340,000 compounds, 3.4% hits; AID 651820; also: potency is read from the fitted curve at half-maximal effect
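Antiviral activity was scored by luciferase reporter output from cells infected with HCVcc-Cre (~0.5 moi) in presence of compound, 44 h infection period, cells seeded 1,000/well 4 h prior.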
HCMV antiviral – inhibitors of human cytomegalovirus; HFF cells, HCMV-luciferase reporter, 72 h; hits give low values; activity change, negative = inhibition, % at 57.5 µM; 410,000 compounds, 4.5% hits; in the data active = activity change below about -60%; inconclusive = no clear call, values can overlap the other calls; inactive = above about -39%
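HFF cells seeded 16 h at 37C, treated with compounds, infected with luciferase-reporter HCMV at MOI 1 PFU/cell; luciferase read at 72 h post infection, normalized to buffer-only and Salinomycin controls.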
FMDV inh – foot and mouth disease virus antiviral activity. Potency, µM (doses to about 57.9 µM), without a hit: at the top dose activity change, negative = inhibition, most hits filed as inhibitors. 410,000 compounds, 1.2% hits. AID 1159524. FMDV antiviral cell-based qHTS; calls by dose curve; tested in HEK293T cells; also: read-out not given here; potency is read from the fitted curve at half-maximal effect; nearly all actives have a fitted effect of over 45% in size
Giardia FBPA inh – inhibitors of Giardia lamblia fructose-1,6-bisphosphate aldolase. purified Giardia FBPA. Potency, µM (titrated, usually from 59.6 µM), for inactives: top-dose activity, negative = inhibition, usual class: inhibitors. 290,000 compounds, 0.71% hits; also: potency is read from the fitted curve at half-maximal effect; nearly all actives have a fitted effect of over 55% in size
Target sequence (A8B2U2 whole entry, looked up): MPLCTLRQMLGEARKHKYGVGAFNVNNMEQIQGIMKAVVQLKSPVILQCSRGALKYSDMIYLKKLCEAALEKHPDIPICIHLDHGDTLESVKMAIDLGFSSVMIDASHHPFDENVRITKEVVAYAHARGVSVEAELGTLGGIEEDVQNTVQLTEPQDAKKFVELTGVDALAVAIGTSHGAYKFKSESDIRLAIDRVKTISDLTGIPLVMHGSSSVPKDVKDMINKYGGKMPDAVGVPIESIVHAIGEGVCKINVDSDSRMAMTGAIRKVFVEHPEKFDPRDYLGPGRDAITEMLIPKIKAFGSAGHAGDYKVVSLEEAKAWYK
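Giardia FBPA (40 nM reagent) was preincubated 10 min at RT with compound (up to 57.5 uM final), then substrate plus GAPDH/TPI/NAD/arsenate coupling system with diaphorase/resazurin was added; resorufin fluorescence (525/598 nm) was read after 20 min.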
* = called active by the depositor; [ ] = another dose, or the depositor's remark. The list is not random: actives were taken first. Their share in the collection is about 8.3%. Unless noted, calls follow the shape of the dose curve; as a rule, active = well fitted curve in the direction sought with a large enough effect; inconclusive = small, poorly fitted or top-dose-only effect, or another doubt; inactive = no such curve, though single readings can be large; an effect the other way counts as inactive or inconclusive. % is scaled to controls: 0 for no effect and ±100 for the full control effect.

Screening O=C1NC(c2ccccc2Cl)Nc2ccccc21 (centres undefined) returned Lassa entry inh -3.2%, Marburg entry inh inconclusive, HCV inh -11.6%, HCMV antiviral 22.9, FMDV inh -22.5% and Giardia FBPA inh -2.3%.
`Cn1cc(CN2CCCC(CNC(=O)c3ccc4c(c3)OCO4)C2)c2ccccc21` (centres undefined) gave Lassa entry inh 17.6%[46.1 µM], Marburg entry inh 7.94µM*, HCV inh -11.3%, HCMV antiviral 51.8, FMDV inh -2.2% and Giardia FBPA inh -0.1%.
`CC1(c2ccc3ccccc3c2)NC(=O)N(CC(=O)N2CCC(C(N)=O)CC2)C1=O` (centres undefined) gave Lassa entry inh inconclusive, Marburg entry inh 8.5%[46.1 µM], HCV inh 28.4%, HCMV antiviral -1.2 and FMDV inh -17.7%.
`O=C(c1ccc(CS(=O)c2ccccc2Cl)o1)N1CCCCCC1` (centres undefined) gave HCV inh 2.4%, HCMV antiviral 1.6 and FMDV inh -1.9%.
For C/C(=N\OCC(=O)N/N=C/c1ccc(C)cc1O)c1cccs1 the results were Lassa entry inh 14.5%, Marburg entry inh -18.6%, HCV inh 10µM*, HCMV antiviral 6.6, FMDV inh 11.2% and Giardia FBPA inh 10.4%.
`CC(=O)Nc1ccc(C2=NNC(=Nc3cccc(S(=O)(=O)N(C)C)c3)SC2)cc1` gave HCV inh inconclusive, FMDV inh -14.4% and Giardia FBPA inh -21.4%.
`Cc1cc(C(=O)Cn2nc(C(=O)O)c3ccccc3c2=O)c(C)n1CCc1ccc(F)cc1` gave Lassa entry inh inconclusive, Marburg entry inh 5.62µM*, HCV inh -10.9%, HCMV antiviral -31.9, FMDV inh -24.3% and Giardia FBPA inh -1.3%.
`CC(=O)Nc1ccc(/C(C)=N/NC(=O)C2CC2c2ccccc2)cc1` (centres undefined) gave Lassa entry inh 0.0184µM*, Marburg entry inh 3.4%, HCV inh -20.5%, HCMV antiviral -11.3, FMDV inh -10.9% and Giardia FBPA inh 5.2%.
`COc1ccc(/C=N/NS(=O)(=O)c2ccccc2)cc1OS(=O)(=O)c1ccccc1` gave Lassa entry inh 0.2%, Marburg entry inh -3.6%, HCV inh -8.1%, HCMV antiviral 12.0, FMDV inh 51.2% and Giardia FBPA inh 0.4%.
`Cc1cc(C(C)(C)C)cc(C)c1C[n+]1ccc2ccccc2c1` gave HCV inh inconclusive, HCMV antiviral -96.4*, FMDV inh inconclusive and Giardia FBPA inh -4.4%.
Screening CN(C)C(=O)c1ccc(-c2ccc3ncnc(NCc4ccccc4)c3c2)cc1 returned FMDV inh 18.4% and Giardia FBPA inh 3.3%.
Cc1ccc(C(=O)Nc2nnc(SCc3cc(=O)n4ccc(C)cc4n3)s2)cc1 was read as Lassa entry inh 0.3%[46.1 µM], HCMV antiviral 28.0 and FMDV inh 40.4%.
For C#CCN(C[C@H]1[C@H](OC(=O)NCC2CCCCC2)[C@H](OC(=O)NCC2CCCCC2)C[C@@H](C(=O)OC)[C@H]1C(=O)OC)S(=O)(=O)c1ccc(C)cc1 the results were HCMV antiviral -8.3 and FMDV inh 0.0%.
Cc1nc(C)c(C(=O)Nc2ncc([N+](=O)[O-])s2)o1 was read as Lassa entry inh 5.62µM*, Marburg entry inh inconclusive, HCV inh -9.3%, HCMV antiviral inconclusive, FMDV inh -92.1% and Giardia FBPA inh inconclusive.
For C[C@H]1[C@H](N=[N+]=[N-])[C@H](O)CCO[C@@H]1c1ccccc1 the results were Marburg entry inh 13.1%[14.2 µM].
`CC1=C(C(=O)Nc2cccnc2)C(c2ccncc2)n2nnnc2N1` (centres undefined) gave Lassa entry inh -1.9%, Marburg entry inh 22.7%, HCV inh 4.9%, HCMV antiviral -2.0, FMDV inh 0.7% and Giardia FBPA inh -0.4%.
For COc1cccc(NC(=O)CSc2nc(C)c(Cc3ccccc3)c(=O)[nH]2)c1 the results were Lassa entry inh 18.1%[46.1 µM], Marburg entry inh -15.1%[46.1 µM], HCMV antiviral -38.1 and FMDV inh -6.5%.
N#Cc1c(Cl)nc2c(c1C#N)CCCC2 was read as Lassa entry inh 8.6%, Marburg entry inh 15.7%, HCV inh -20.2%, HCMV antiviral -74.8*, FMDV inh -23.1% and Giardia FBPA inh 7.5%.
O=C(O)c1cc(N2N=C(C(F)(F)F)/C(=C/C=C/c3ccco3)C2=O)ccc1Cl was read as Lassa entry inh -10.8%, Marburg entry inh inconclusive, HCV inh -13.7%, HCMV antiviral -90.4*, FMDV inh 28.2µM* and Giardia FBPA inh inconclusive.
Cc1ccc(C(=O)Nc2cnn(-c3ccc(C(=O)NCc4nc(-c5ccccc5)n[nH]4)cc3)c2)c(C)c1 was read as FMDV inh -17.6%.
Screening Cc1cc(C)cc(NC(=O)CSc2ccc(-c3cccs3)nn2)c1 returned Lassa entry inh inconclusive, Marburg entry inh 7.08µM*, HCV inh inconclusive, HCMV antiviral inconclusive, FMDV inh inconclusive and Giardia FBPA inh 0.2%.
`CC1Sc2ccc(C(=O)NCc3cccc(C(F)(F)F)c3)cc2NC1=O` (centres undefined) gave HCV inh 22.4µM*, HCMV antiviral 0.0 and FMDV inh 8.0%.
`COC(CNC(=O)c1ccc2nc(-c3ccccc3)c(-c3ccccc3)nc2c1)OC` gave Lassa entry inh inconclusive, Marburg entry inh inconclusive, HCV inh 10µM*, HCMV antiviral 6.3, FMDV inh 0.0% and Giardia FBPA inh -3.8%.
Screening COc1cc(N2C(=O)C=CC2=O)ccc1N1C(=O)C=CC1=O returned Lassa entry inh inconclusive, Marburg entry inh inconclusive, HCV inh inconclusive, HCMV antiviral -75.9* and FMDV inh 31.6µM*.
`Cc1cc(C)nc(SCc2nnc(SCC(=O)N3CCCc4ccccc43)n2C)n1` gave Lassa entry inh -0.6%, Marburg entry inh 8.8%, HCV inh 11.2µM*, HCMV antiviral inconclusive and Giardia FBPA inh 0.3%.
For C=CCN1C(=O)CC[C@@]23C1=NC(C(=O)OC)=C(C(=O)OC)[C@@H]2N(CC#CC)c1ccccc13 the results were Marburg entry inh -20.0%[14.2 µM].
Screening COc1ccc(-c2cc(-c3ccccc3O)[nH]n2)cc1 returned Lassa entry inh inconclusive, Marburg entry inh inconclusive, HCV inh -4.8%, HCMV antiviral 75.7, FMDV inh inconclusive and Giardia FBPA inh -9.3%.
For CCC(=O)N1CCc2cc(-c3csc(NC(=O)c4ccco4)n3)ccc21 the results were Lassa entry inh 13.1%, Marburg entry inh -7.2%, HCV inh inconclusive, HCMV antiviral 42.7, FMDV inh -18.8% and Giardia FBPA inh -14.6%.
`COc1cccc(CNC(=O)CCc2nnc3n(CC(C)C)c(=O)c4ccccc4n23)c1` gave Marburg entry inh 0.6%[46.1 µM], HCMV antiviral inconclusive and FMDV inh -11.7%.
Screening CCC1(O)C(=O)OCc2c1cc1n(c2=O)Cc2cc3c(N)cccc3nc2-1 (centres undefined) returned Lassa entry inh inconclusive, Marburg entry inh inconclusive, HCV inh inconclusive, HCMV antiviral -98.4* and FMDV inh 0.7%.
`NCC1OC(O[C@H]2[C@H](O)[C@@H](OC3C(O)C(N)CC(N)C3OC3OC(CO)C(O)C(O)C3N)O[C@@H]2CO)C(N)C(O)C1O` (some centres undefined) gave Lassa entry inh 20.7% and Marburg entry inh 11.1%.
`Cc1ccc(F)cc1S(=O)(=O)NCc1nc(N2CCCC2)c2cccc(C)c2n1` gave FMDV inh -12.6%.
